Where “and” joins values, the source holds several entries; their conditions need not be identical. Equal values may be shown once. Out of some 5,500 compounds screened, about 2,000 (36%) were called active. Not shown: some 18% with an inconclusive outcome. No stated cut-off is given here; in the data, active means normalized growth mostly below about 0.91 (no sharp cut-off); inconclusive means no clear call, values can overlap the other calls; inactive means mostly above about 0.92. The list shows a part of the results.
Assay: chemical genetic growth profiling, strain panel (AID 1159580);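 further: tested at 20 µM; growth read once vehicle control cultures reached saturation at 30 °C; 1 = growth at the plate median or of vehicle wells; lower values mean less growth of the strain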
Conditions: S. cerevisiae deletion strains, growth OD

Measured: normalized growth

O=C(O)C1(O)C[C@@H](O)C(O)[C@H](O)C1 (stereo partly drawn)
inactive: locus YAL021C, strain ccr4, active compounds read low 0.984 | locus YAL026C, strain drs2, active compounds read low 0.985 | locus YAL030W, strain snc1, active compounds read low 0.987 | locus YBL061C, strain skt5, active compounds read low 0.968 | locus YBR009C, strain hhf1, active compounds read low 1 | locus YBR021W, strain FUR4, active compounds read low 1.01 | locus YBR023C, strain chs3, active compounds read low 0.97 | locus YBR171W, strain sec66, active compounds read low 0.983 | locus YBR229C, strain ROT2, active compounds read low 1 | locus YBR231C, strain swc5, active compounds read low 0.983 | locus YBR279W, strain paf1, active compounds read low 0.985 | locus YCL011C, strain gbp2, active compounds read low 0.978 | locus YCL016C, strain dcc1, active compounds read low 0.973 | locus YCL029C, strain bik1, active compounds read low 1.03 | locus YCL069W, strain vba3, active compounds read low 0.988 | locus YCR088W, strain abp1, active compounds read low 0.979 | locus YDL005C, strain med2, active compounds read low 0.957 | locus YDL035C, strain GPR1, active compounds read low 0.99 | locus YDL040C, strain nat1, active compounds read low 0.979 | locus YDL074C, strain BRE1, active compounds read low 1.04 | locus YDL101C, strain DUN1, active compounds read low 1.01 | locus YDL185W, strain tfp1, active compounds read low 1.02 | locus YDL192W, strain arf1, active compounds read low 1.02 | locus YDR001C, strain nth1, active compounds read low 0.975 | locus YDR069C, strain doa4, active compounds read low 0.993 | locus YDR101C, strain arx1, active compounds read low 1.02 | locus YDR137W, strain rgp1, active compounds read low 0.996 | locus YDR150W, strain NUM1, active compounds read low 1.01 | locus YDR159W, strain sac3, active compounds read low 1 | locus YDR162C, strain NBP2, active compounds read low 1.02 | locus YDR195W, strain ref2 0.959 | locus YDR297W, strain sur2, active compounds read low 0.995 | locus YDR318W, strain mcm21, active compounds read low 0.997 | locus YDR334W, strain swr1, active compounds read low 0.962 | locus YDR335W, strain msn5, active compounds read low 0.978 | locus YDR388W, active compounds read low 1.01 | locus YDR392W, strain spt3, active compounds read low 0.994 | locus YDR502C, strain sam2, active compounds read low 1.01 | locus YEL003W, strain gim4, active compounds read low 0.983 | locus YEL037C, strain rad23, active compounds read low 0.98 | locus YEL061C, strain CIN8 (second series), active compounds read low 0.98 | locus YEL061C, strain CIN8, active compounds read low 1.01 | locus YER015W, strain faa2, active compounds read low 0.975 | locus YER016W, strain bim1, active compounds read low 0.967 | locus YER110C, active compounds read low 1.02 | locus YER111C, strain swi4, active compounds read low 0.966 | locus YER155C, strain BEM2 (second series), active compounds read low 0.969 | locus YER155C, strain BEM2, active compounds read low 1 | locus YER167W, strain BCK2, active compounds read low 0.996 | locus YFR010W, strain ubp6, active compounds read low 0.992 | locus YGL078C, strain dbp3, active compounds read low 0.998 | locus YGL086W, strain mad1, active compounds read low 1.05 | locus YGL167C, strain pmr1, active compounds read low 0.976 | locus YGL173C, strain kem1, active compounds read low 0.973 | locus YGL227W, strain vid30, active compounds read low 0.979 | locus YGL240W, strain doc1, active compounds read low 0.975 | locus YGL248W, strain PDE1, active compounds read low 1 | locus YGL253W, strain hxk2, active compounds read low 0.989 | locus YGR135W, strain pre9, active compounds read low 1.01 | locus YGR229C, strain SMI1, active compounds read low 1.02 | locus YGR252W, strain gcn5, active compounds read low 0.954 | locus YHR013C, strain ard1, active compounds read low 0.964 | locus YHR027C, strain rpn1, active compounds read low 0.994 | locus YHR030C, strain SLT2, active compounds read low 1.01 | locus YHR079C, strain IRE1 (second series), active compounds read low 1.01 | locus YHR079C, strain IRE1, active compounds read low 1 | locus YHR094C, strain hxt1, active compounds read low 1.01 | locus YHR129C, strain ARP1, active compounds read low 1.01 | locus YHR142W, strain chs7, active compounds read low 0.982 | locus YHR200W, strain rpn10, active compounds read low 1.01 | locus YIL066C, strain RNR3, active compounds read low 1.01 | locus YIL073C, strain SPO22, active compounds read low 1.06 | locus YIL125W, strain kgd1, active compounds read low 1.02 | locus YIR030C, strain dcg1, active compounds read low 1.01 | locus YJL092W, strain hpr5, active compounds read low 0.979 | locus YJL095W, strain BCK1 (second series), active compounds read low 0.997 | locus YJL095W, strain BCK1, active compounds read low 0.993 and 1 | locus YJL115W, strain asf1, active compounds read low 0.974 | locus YJL129C, strain trk1, active compounds read low 0.984 | locus YJL134W, strain LCB3, active compounds read low 1.01 | locus YJL154C, strain vps35, active compounds read low 0.971 | locus YJL164C, strain tpk1, active compounds read low 0.981 | locus YJL166W, strain qcr8, active compounds read low 1.01 | locus YJL168C, strain set2, active compounds read low 1.01 | locus YJL187C, strain SWE1 (second series), active compounds read low 1.01 | locus YJL187C, strain SWE1, active compounds read low 0.98 | locus YJR043C, strain POL32, active compounds read low 1.01 | locus YJR066W, strain TOR1, active compounds read low 0.957 | locus YKL009W, strain mrt4, active compounds read low 1.01 | locus YKL068W, active compounds read low 1.01 | locus YKL085W, strain MDH1 (second series), active compounds read low 1.01 | locus YKL085W, strain MDH1, active compounds read low 1.01 | locus YKL160W, strain elf1, active compounds read low 0.978 | locus YKR001C, strain vps1, active compounds read low 1.04 | locus YKR026C, strain gcn3, active compounds read low 0.986 | locus YKR091W, strain srl3, active compounds read low 0.986 | locus YLL001W, strain dnm1, active compounds read low 0.962 | locus YLL026W, active compounds read low 0.978 | locus YLL041C, strain sdh2, active compounds read low 1 | locus YLR027C, strain aat2, active compounds read low 0.981 | locus YLR039C, strain RIC1, active compounds read low 1.07 | locus YLR058C, strain SHM2, active compounds read low 1.01 | locus YLR102C, strain apc9, active compounds read low 1.01 | locus YLR113W, strain HOG1, active compounds read low 1.02 | locus YLR221C, strain rsa3, active compounds read low 0.987 | locus YLR258W, strain gsy2, active compounds read low 0.973 | locus YLR262C, strain YPT6 (second series), active compounds read low 1.04 | locus YLR262C, strain YPT6, active compounds read low 1.1 | locus YLR268W, strain sec22, active compounds read low 1.04 | locus YLR320W, strain mms22, active compounds read low 0.974 | locus YLR330W, strain CHS5, active compounds read low 1 | locus YLR342W, strain FKS1 (second series), active compounds read low 1.01 | locus YLR342W, strain FKS1, active compounds read low 0.976 | locus YLR357W, strain rsc2, active compounds read low 0.995 | locus YLR370C, strain arc18, active compounds read low 0.992 | locus YLR371W, strain rom2, active compounds read low 1.02 | locus YLR384C, strain iki3, active compounds read low 0.983 | locus YLR418C, strain cdc73, active compounds read low 1.01 | locus YML016C, strain PPZ1, active compounds read low 1.01 | locus YML032C, strain rad52, active compounds read low 0.989 | locus YML120C, strain ndi1, active compounds read low 0.968 | locus YML124C, strain tub3, active compounds read low 1.01 | locus YMR058W, strain fet3, active compounds read low 0.964 | locus YMR078C, strain ctf18, active compounds read low 1.02 | locus YMR125W, strain sto1, active compounds read low 0.972 | locus YMR129W, active compounds read low 0.976 | locus YMR205C, strain PFK2, active compounds read low 0.984 | locus YMR223W, strain ubp8, active compounds read low 1 | locus YMR231W, strain pep5, active compounds read low 0.972 | locus YMR263W, strain SAP30, active compounds read low 1.01 | locus YMR307W, strain GAS1, active compounds read low 0.994 | locus YNL067W, strain RPL9B, active compounds read low 1.01 | locus YNL071W, strain lat1, active compounds read low 0.989 | locus YNL183C, strain NPR1, active compounds read low 0.953 | locus YNL209W, strain ssb2, active compounds read low 0.983 | locus YNL233W, strain BNI4, active compounds read low 1.01 | locus YNL248C, strain rpa49, active compounds read low 0.98 | locus YNL250W, strain rad50, active compounds read low 1.02 | locus YNL271C, strain bni1, active compounds read low 1.02 | locus YNL298W, strain CLA4, active compounds read low 1.02 | locus YNL307C, strain MCK1, active compounds read low 1.02 | locus YNL322C, strain KRE1 (second series), active compounds read low 0.969 | locus YNR049C, strain mso1, active compounds read low 0.963 | locus YNR052C, strain pop2, active compounds read low 0.999 | locus YOL012C, strain htz1 0.956 | locus YOL147C, strain pex11, active compounds read low 1.02 | locus YOR001W, strain rrp6, active compounds read low 1 | locus YOR061W, strain CKA2, active compounds read low 1.01 | locus YOR069W, strain VPS5, active compounds read low 1.01 | locus YOR070C, strain gyp1, active compounds read low 0.962 | locus YOR080W, strain dia2, active compounds read low 0.972 | locus YOR083W, strain WHI5, active compounds read low 0.981 | locus YOR106W, strain vam3, active compounds read low 1 | locus YOR136W, strain idh2, active compounds read low 1.03 | locus YOR144C, strain elg1, active compounds read low 1.02 | locus YOR184W, strain ser1, active compounds read low 1.01 | locus YOR231W, strain MKK1, active compounds read low 0.997 | locus YOR265W, strain rbl2, active compounds read low 0.989 | locus YOR270C, strain vph1, active compounds read low 1.03 | locus YOR290C, strain snf2, active compounds read low 0.992 | locus YOR316C, strain cot1, active compounds read low 1.01 | locus YPL051W, strain arl3, active compounds read low 0.992 | locus YPL055C, strain LGE1, active compounds read low 1.01 | locus YPL078C, strain atp4, active compounds read low 0.982 | locus YPL106C, strain sse1, active compounds read low 0.961 | locus YPL240C, strain hsp82, active compounds read low 1.01 | locus YPL241C, strain CIN2, active compounds read low 1.02 | locus YPL256C, strain CLN2, active compounds read low 0.992 | locus YPR119W, strain clb2, active compounds read low 1.01 | locus YPR141C, strain kar3, active compounds read low 1.01 | locus YPR163C, strain tif3, active compounds read low 1.03 | locus YPR167C, strain met16, active compounds read low 1.01 | strain wtn01, active compounds read low 1.05

Source: PubChem BioAssay AID1159580 (chemical genetic matrix, 2015)
